We go through 54 compounds from PubChem BioAssay AID1030 (National Center for Advancing Translational Sciences (NCATS), 2008).

About 16,000 (7.3%) of roughly 220,000 compounds were called active. About 25% were inconclusive and are not listed. This excerpt belongs to a sample that is enriched for actives. Unmarked numbers belong to inactive results. Calls follow the shape of the dose curve; as a rule, active = well fitted inhibition curve with a large enough effect (not every such curve was filed as active); inconclusive = small, poorly fitted or top-dose-only effect, or another doubt; inactive = no such curve, though single readings can be large or run the other way.
Potency is read from the fitted curve at half-maximal effect.

Sequence of Aldehyde dehydrogenase 1A1 (Homo sapiens) (P00352 whole entry, looked up): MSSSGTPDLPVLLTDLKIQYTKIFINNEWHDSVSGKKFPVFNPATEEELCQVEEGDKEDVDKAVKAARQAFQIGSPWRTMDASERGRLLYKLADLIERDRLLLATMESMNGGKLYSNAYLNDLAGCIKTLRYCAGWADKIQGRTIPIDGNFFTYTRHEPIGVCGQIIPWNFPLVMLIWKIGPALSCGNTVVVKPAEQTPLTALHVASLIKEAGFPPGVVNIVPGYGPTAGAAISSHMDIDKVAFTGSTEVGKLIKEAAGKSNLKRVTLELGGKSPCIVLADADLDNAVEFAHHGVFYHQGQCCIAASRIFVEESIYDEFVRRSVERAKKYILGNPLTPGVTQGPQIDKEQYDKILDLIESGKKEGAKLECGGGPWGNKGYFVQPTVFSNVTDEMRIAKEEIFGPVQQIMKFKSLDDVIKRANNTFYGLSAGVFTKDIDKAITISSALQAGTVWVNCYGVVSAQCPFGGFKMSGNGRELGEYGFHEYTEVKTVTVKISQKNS

The assay has as its target Aldehyde dehydrogenase 1A1 (Homo sapiens) (UniProt P00352). Description: qHTS Assay for Inhibitors of Aldehyde Dehydrogenase 1 (ALDH1A1).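 As to activity, negative = inhibition: plate controls were no enzyme wells and a reference inhibitor.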 Particulars: Purified ALDH1A1, NADH fluorescence, propionaldehyde substrate; series mostly up to 75.3 µM; activity, negative = inhibition: at the top concentration. In general terms: Quantitative high-throughput screening tests each substance at several concentrations.
On to `CCOc1c(CNCc2ccc(C(=O)O)cc2)cccc1OC`, for which the “activity, negative = inhibition” value was 4.84%.

For the compound `CCc1nnc(NS(=O)(=O)c2ccc(NS(=O)(=O)c3ccccc3)cc2)s1`, the “activity, negative = inhibition” value is 15.8%.

Consider `O=C(Nc1nc(-c2ccc(-c3ccccc3)cc2)cs1)c1cnccn1`, for which the “activity, negative = inhibition” value was 3.48%.

Consider `O=C(Nc1ccc(Br)cn1)c1ccc([N+](=O)[O-])cc1Cl`, for which the “activity, negative = inhibition” value was -6.95%.

Take `CC/C(O)=C1\C(=O)CC(C)(C)CC1=NCCc1nc2ccccc2[nH]1`: the “activity, negative = inhibition” value is 5.21%.

For `C/C(CC(=O)Nc1ccc(C)cc1C)=N\NC(=O)C(C)C`, the “activity, negative = inhibition” value is 5.05%.

In the case of `CCOc1ccc(/C=C(/NC(=O)c2ccccc2)C(=O)NCCC(=O)O)cc1`, the “activity, negative = inhibition” value is 3.16%.

In the case of `COc1ccc(OCCCn2cccc2/C=C2/C(=N)N3OC(C)=CC3=NC2=O)cc1`, the “activity, negative = inhibition” value was -8.86%.

Take `COc1ccc(NS(=O)(=O)c2ccc(NC(=S)NC(=O)CC(C)C)cc2)cc1`: the Potency is 12.6 µM (active).

Regarding `O=C(Nc1cc(Cl)cc(Cl)c1)C(NCCCO)c1ccccc1` (centres undefined), the Potency is 1.26 µM (active).

As for `CCn1c(SCC(=O)Nc2nccs2)nnc1-c1ccco1`, the “activity, negative = inhibition” value is -1.17%.

Take `COc1ccc(N(C)S(=O)(=O)c2cccc3nsnc23)cc1`: the “activity, negative = inhibition” value was 12.9%.

As for `S=c1[nH]nc(NCCc2ccccc2)s1`, the Potency is 12.6 µM (active).

For the compound `CCC(C)(C)NC(=O)C(c1ccccn1)N(C(=O)c1csnn1)c1ccccc1` (centres undefined), the “activity, negative = inhibition” value was 0.639%.

Take `CCOc1ccc(S(=O)(=O)N(CC(=O)NCC(F)(F)F)Cc2ccco2)cc1`: the “activity, negative = inhibition” value is 3.47%.

For the compound `O=C1CC(N2CCN(c3ccc(F)cc3)CC2)C(=O)N1c1ccccc1` (centres undefined), the “activity, negative = inhibition” value was -3.2%.

With `CCCC1NC(=S)NC(C)=C1C(C)=O` (centres undefined), the “activity, negative = inhibition” value is -5.57%.

Turning to `C=CCN1C(=O)C(O)(CC(=O)c2ccc(Cl)cc2)c2ccccc21` (centres undefined), the Potency was 0.447 µM (active).

Turning to `CC(C)(C)n1nc2c(c1NC(=O)c1cc3ccccc3o1)CSC2`, the “activity, negative = inhibition” value was 9.75%.

Turning to `Cc1ccc(S(=O)(=O)N2CCCC2C(=O)NCc2ccco2)cc1` (centres undefined), the Potency is 28.2 µM (active).

For the compound `Oc1ccc(CNc2ccccc2O)cc1`, the Potency was 3.98 µM (active).

As for `COc1ccc(C2(CNC(=O)Cc3ccc(OC)c(OC)c3)CCCC2)cc1`, the “activity, negative = inhibition” value was 5.66%.

`CSCCC(NC(=O)C1CCC(C)CC1)C(=O)NCc1ccco1` (centres undefined): the “activity, negative = inhibition” value is 5.15%.

For `COc1cccc2c1OCC(CN1CCN(C3CCCCC3)C(CCO)C1)=C2` (centres undefined), the “activity, negative = inhibition” value is -1.04%.

`O=C(Nc1cccc(F)c1)N1C2CCC1CC(O)(c1cccnc1)C2` (centres undefined): the “activity, negative = inhibition” value was 2.68%.

With `CCn1c(-c2cc(OC)ccc2OC)csc1=Nc1c(C)n(C)n(-c2ccccc2)c1=O`, the Potency is 22.4 µM (active).

Take `Cc1ccc(NC(=O)c2cccnc2C(=O)Nc2ccc(C)cc2)cc1`: the “activity, negative = inhibition” value was -3.95%.

In the case of `CS(=O)(=O)c1ccc2nc(NC(=O)CN3CCCCCC3)sc2c1`, the “activity, negative = inhibition” value is -8.52%.

`Cc1nnsc1C(=O)N/N=C/c1cccc(C(F)(F)F)c1`: the Potency result is “inactive”.

As for `O=C(Cc1ccc([N+](=O)[O-])cc1)N/N=C/c1ccco1`, the “activity, negative = inhibition” value is -3.71%.

Consider `CCN(CC)CCCNC(=O)c1ccc2c(=O)n(Cc3ccc4c(c3)OCO4)c(=S)[nH]c2c1`, for which the “activity, negative = inhibition” value was -10.2%.

Consider `O=c1c2ccccc2c(-c2ccccc2)nn1-c1ccccn1`, for which the “activity, negative = inhibition” value is 8.22%.

In the case of `CCCCCCSc1nsc(N)n1`, the “activity, negative = inhibition” value is 4.63%.

Turning to `COc1ccc(NC(=O)N2CCCC(c3nc(-c4ccc(F)cc4)no3)C2)cc1` (centres undefined), the “activity, negative = inhibition” value is -1.81%.

For the compound `COCCNC(=O)C(OC(=O)c1cccs1)c1ccc(F)cc1` (centres undefined), the “activity, negative = inhibition” value is 3.83%.

In the case of `CC(C)(C)c1ccc(/C=C2\SC(=O)N=C2N)cc1`, the “activity, negative = inhibition” value is 8.52%.

Regarding `Cc1nc([N+](=O)[O-])cn1CC(=O)Nc1ccc2c(c1)OCO2`, the “activity, negative = inhibition” value is 11.1%.

With `O=C(NCc1ccc2c(c1)OCO2)C1CCCN(S(=O)(=O)c2cccs2)C1` (centres undefined), the “activity, negative = inhibition” value is -11.1%.

As to `CC(C)[C@H](NC(=O)c1ccc(F)cc1)C(=O)OCC(=O)NC(=O)c1cccn1C`, the “activity, negative = inhibition” value was -0.435%.

For `CC(C)CC(=O)NC(=S)Nc1cc(C(=O)O)ccc1Cl`, the “activity, negative = inhibition” value was 10.3%.

In the case of `Cc1ccc(SCC(=O)Nc2ncc(C)s2)cc1`, the “activity, negative = inhibition” value is 10.3%.

For the compound `c1ccc2nc(C3=NCCN3)cnc2c1`, the “activity, negative = inhibition” value is -9.53%.

Take `O=C(Nc1ccc(F)cc1)N1CCN(c2ccc(F)cc2)CC1`: the “activity, negative = inhibition” value is 4.97%.

With `Nc1[nH][nH]c(=O)c1N=Nc1ccc2c(c1)OCO2`, the “activity, negative = inhibition” value is 1.87%.

For `Fc1ccc2nc(N3CCCCC3)sc2c1`, the “activity, negative = inhibition” value is 19.6%.

With `Cc1ccc(C(=O)NC(=S)Nc2ccc(N3CCOCC3)cc2)cc1`, the Potency was 11.2 µM (active).

In the case of `Fc1cc(Br)ccc1NC(=S)Nc1cccnc1`, the “activity, negative = inhibition” value is 4.56%.

For the compound `Cc1ccc(-c2noc(CSc3nnc(-c4cccs4)n3C)n2)cc1`, the “activity, negative = inhibition” value was -10.9%.

On to `CCOC(=O)C1(CCOC)CCN(Cc2ccc(C(=O)OC)cc2)CC1`, for which the “activity, negative = inhibition” value is -5.45%.

For `CN(CC(=O)Nc1ccc(S(=O)(=O)N2CCCC2)cc1)Cc1ccc(Cl)c(Cl)c1`, the Potency was 20 µM (active).

In the case of `C#CC(C)(C)NC(=O)CSc1nc2c(c(=O)n(C)c(=O)n2C)n1CCCC`, the “activity, negative = inhibition” value is 16.5%.

As for `COc1cc(SC#N)ccc1N=Cc1c(C)[nH]n(-c2ccc(C)cc2)c1=O`, the Potency is 0.631 µM (active).

Turning to `CC1Cc2cc(/C(O)=C3\C(=O)C(=O)N(CCN4CCOCC4)C3c3ccccc3F)ccc2O1` (centres undefined), the “activity, negative = inhibition” value was -4.31%.

Take `CSc1nc(C)cc(SC(C(C)=O)C(=O)Nc2ccccc2)n1` (centres undefined): the Potency is 15.8 µM (active).
